# Reference: PubChem BioAssay AID449739 (Vanderbilt High Throughput Screening Facility, 2010)
# The campaign covered roughly 100,000 compounds. About 4,200 (4.2%) were called active. The sample holds actives, similar compounds and a random draw of the others, so the mix is not that of the screen.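 The calls were made as follows: active = single-dose well whose peak fluorescence ratio is a statistical outlier from its plate by either plate-standardised score or position-corrected B-score; inactive = the rest.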
# Target: Voltage-dependent T-type calcium channel subunit alpha-1H (Homo sapiens) (UniProt O95180)
# Sequence (O95180 whole entry, looked up): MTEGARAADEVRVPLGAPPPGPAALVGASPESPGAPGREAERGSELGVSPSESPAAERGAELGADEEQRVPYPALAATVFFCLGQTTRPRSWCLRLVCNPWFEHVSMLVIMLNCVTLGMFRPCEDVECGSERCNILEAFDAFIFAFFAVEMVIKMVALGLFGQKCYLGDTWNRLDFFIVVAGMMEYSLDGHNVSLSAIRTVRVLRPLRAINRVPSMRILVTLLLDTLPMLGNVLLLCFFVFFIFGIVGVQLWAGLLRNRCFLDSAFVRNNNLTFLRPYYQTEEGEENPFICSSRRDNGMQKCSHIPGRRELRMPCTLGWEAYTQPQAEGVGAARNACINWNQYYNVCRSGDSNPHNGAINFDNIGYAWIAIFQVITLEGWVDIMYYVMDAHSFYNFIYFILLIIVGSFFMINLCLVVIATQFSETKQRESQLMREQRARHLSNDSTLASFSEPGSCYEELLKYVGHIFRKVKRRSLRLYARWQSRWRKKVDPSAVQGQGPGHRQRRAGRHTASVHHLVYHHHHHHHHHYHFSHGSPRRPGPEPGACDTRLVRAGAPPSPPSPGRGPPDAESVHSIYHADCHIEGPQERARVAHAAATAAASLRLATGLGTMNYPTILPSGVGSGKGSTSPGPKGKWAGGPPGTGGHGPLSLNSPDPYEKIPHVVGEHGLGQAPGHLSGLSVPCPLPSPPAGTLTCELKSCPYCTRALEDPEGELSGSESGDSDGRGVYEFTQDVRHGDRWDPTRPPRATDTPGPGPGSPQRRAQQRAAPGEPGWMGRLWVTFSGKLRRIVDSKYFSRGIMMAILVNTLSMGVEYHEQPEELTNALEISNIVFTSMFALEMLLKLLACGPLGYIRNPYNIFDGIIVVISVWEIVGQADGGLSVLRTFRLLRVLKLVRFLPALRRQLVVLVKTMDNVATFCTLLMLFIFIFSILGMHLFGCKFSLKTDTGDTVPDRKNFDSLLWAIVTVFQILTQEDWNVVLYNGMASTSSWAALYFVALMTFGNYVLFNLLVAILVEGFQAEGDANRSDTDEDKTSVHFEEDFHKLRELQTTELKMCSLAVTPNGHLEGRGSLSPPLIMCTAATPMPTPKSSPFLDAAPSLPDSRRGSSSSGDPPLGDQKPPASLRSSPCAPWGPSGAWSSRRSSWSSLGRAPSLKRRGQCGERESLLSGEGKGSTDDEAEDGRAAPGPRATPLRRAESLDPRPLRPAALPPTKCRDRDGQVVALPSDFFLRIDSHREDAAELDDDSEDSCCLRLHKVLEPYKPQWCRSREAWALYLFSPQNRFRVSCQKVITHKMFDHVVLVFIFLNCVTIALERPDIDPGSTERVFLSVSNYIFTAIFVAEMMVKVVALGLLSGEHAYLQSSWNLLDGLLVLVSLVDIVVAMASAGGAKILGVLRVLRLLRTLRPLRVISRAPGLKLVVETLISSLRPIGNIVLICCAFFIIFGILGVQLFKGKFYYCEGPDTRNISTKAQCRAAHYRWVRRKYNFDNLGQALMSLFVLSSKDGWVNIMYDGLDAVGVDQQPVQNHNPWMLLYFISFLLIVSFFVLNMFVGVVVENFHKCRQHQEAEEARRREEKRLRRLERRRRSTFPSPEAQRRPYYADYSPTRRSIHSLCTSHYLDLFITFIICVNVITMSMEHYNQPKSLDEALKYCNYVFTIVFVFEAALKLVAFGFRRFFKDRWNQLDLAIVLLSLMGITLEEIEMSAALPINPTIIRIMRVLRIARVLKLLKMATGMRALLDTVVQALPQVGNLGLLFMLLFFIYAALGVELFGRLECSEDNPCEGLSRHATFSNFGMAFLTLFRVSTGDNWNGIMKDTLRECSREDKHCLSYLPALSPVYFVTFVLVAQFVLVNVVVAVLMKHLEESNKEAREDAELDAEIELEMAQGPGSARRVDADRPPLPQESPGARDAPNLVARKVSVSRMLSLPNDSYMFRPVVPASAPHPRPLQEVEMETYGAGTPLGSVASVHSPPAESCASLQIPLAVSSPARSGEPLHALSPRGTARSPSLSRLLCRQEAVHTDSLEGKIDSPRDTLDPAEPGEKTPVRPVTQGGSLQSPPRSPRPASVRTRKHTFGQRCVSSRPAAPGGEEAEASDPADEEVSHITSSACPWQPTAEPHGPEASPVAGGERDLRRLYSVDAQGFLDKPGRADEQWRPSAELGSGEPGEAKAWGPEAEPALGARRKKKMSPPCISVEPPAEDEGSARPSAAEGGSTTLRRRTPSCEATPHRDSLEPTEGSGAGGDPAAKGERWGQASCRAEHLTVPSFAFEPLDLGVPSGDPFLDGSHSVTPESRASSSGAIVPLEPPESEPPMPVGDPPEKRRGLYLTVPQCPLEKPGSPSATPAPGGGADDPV
# Experiment: Cav3.2 calcium influx blockers – cell-based, Fluo-4 calcium fluorescence, FDSS, MLSMR library, primary screen (AID 449739)
# Conditions: Cav3.2-expressing cells, at 10 µM, active compounds read low
row,SMILES,B-score
1,O=C(O)CC(c1ccccc1)n1cnnn1 (stereo not given),0.533 (inactive)
2,N#CC1=C(N)N(c2ccc(F)cc2)C(=O)C1,-0.201 (inactive)
3,O=C(NCC1CC1)c1onc(CSc2ccccc2)c1C(=O)NCC1CC1,-1.14 (inactive)
4,O=C(CSCc1ccc([N+](=O)[O-])cc1)NCCSCc1ccccc1,-6.39 (active)
5,CCn1c(CSc2ncccn2)nnc1SCC(=O)N1c2ccccc2CC1C (stereo not given),0.0736 (inactive)
6,Cc1cc2cc3c(N)[nH]nc3nc2cc1C,0.083 (inactive)
7,COCCn1c(-c2ccc(OC)c(OC)c2)nc2ccccc21,0.414 (inactive)
8,O=C(c1ccc(-n2cnnn2)cc1)N1CCN(C(c2ccccc2)c2ccccc2)CC1,-4.29 (active)
9,CCOC(=O)c1sc2nc(SC)nc(-c3ccccc3)c2c1N,-0.0983 (inactive)
10,CCOc1ccc(C(=O)NC2CCN(C(=O)Nc3ccccc3OC)CC2)cc1,1.41 (inactive)
11,COc1ccc(OC)c(C(=O)c2ccc(C(=O)O)cc2)c1,-3.15 (inactive)
12,Cc1ccccc1NC(=S)Nc1cccc([N+](=O)[O-])c1,-0.107 (inactive)
13,CC1CCN(CC(=O)c2c[nH]c3ccccc23)CC1,-0.109 (inactive)
14,C(=N/N1CCN(c2ccccc2)CC1)/c1cccs1,0.219 (inactive)
15,Clc1ccc(-c2nnc(-c3ccccc3)nc2N2CCSCC2)cc1,-2.83 (inactive)
16,CCOc1[nH]n(-c2ccc(Cl)cc2)c(=O)c1C=Nc1ccc(O)cc1,-0.0117 (inactive)
17,COc1cccc(N(CC(=O)NC2CCCC2)C(=O)Cn2nnc(-c3ccc(C)cc3)n2)c1,-4.56 (active)
18,COc1ccc(C(=O)CN(C(=O)c2ccc(Cl)cc2)N2C(=O)c3ccccc3C2=O)cc1,-1.99 (inactive)
19,COc1ccc2c(c1)CCNC2Cc1ccc(OC)c(O)c1 (stereo not given),0.0462 (inactive)
20,CN(c1ccccc1)c1ccc(/C=c2\s/c(=C(/C#N)C(=O)C(C)(C)C)n(Cc3ccco3)c2=O)cc1,-7.8 (active)
21,CS(=O)(=O)N(CC(=O)N1CCN(c2ccc(F)cc2)CC1)C1CCCCC1,1.32 (inactive)
22,Cc1cnc(NC(=O)CSc2nnc(-c3ccccc3)n2Cc2ccccc2)s1,-2.37 (inactive)

row,SMILES,B-score
1,COCc1cc(C)nc2sc(C(=O)NC3CCCCC3)c(N)c12,-0.0172 (inactive)
2,O=C(COc1ccccc1)NCCc1nc2ccccc2[nH]1,0.299 (inactive)
3,CC(C)C[C@H](NC(=O)Nc1cccc(C(F)(F)F)c1)C(=O)O,0.25 (inactive)
4,COc1ccccc1OCCNc1cc(N2CCOCC2)ccc1[N+](=O)[O-],-0.763 (inactive)
5,NC(=O)C1=C[C@@H](c2ccc3c(c2)OCO3)C[C@@H](OCCCCO)O1,0.476 (inactive)
6,Cc1ccc(/C=N\n2c(-c3ccccc3)n[nH]c2=S)s1,-0.0777 (inactive)
7,COc1ccccc1C(=O)Nc1ccc(NC(=O)c2ccco2)c(C)c1,-5.24 (active)
8,CCOC(=O)C1=C(CNC2CCCCC2)NC(=O)NC1c1cc(C)ccc1C (stereo not given),-3.93 (active)
9,COC(=O)c1nc(NC(=O)c2ccc(Cl)cc2)n[nH]1,1.01 (inactive)
10,C=C(C)Cn1c(C)cc(C)c(S(=O)(=O)c2ccccc2C)c1=O,-4.84 (active)
11,COC(=O)COc1cccc2c(=O)n(CC(=O)NCCc3ccc(OC)c(OC)c3)ccc12,1.52 (inactive)
12,CS(=O)(=O)N(CC(=O)N1CCN(Cc2ccc3c(c2)OCO3)CC1)c1ccc2c(c1)OCO2,1.42 (inactive)
13,CN1/C(=c2/s/c(=C3/C(=O)N(c4ccccc4)NC3=Nc3ccccc3)n(C)c2=O)C(C)(C)c2ccccc21,-2.19 (inactive)
14,COC(=O)CN(C(=S)Nc1ccc(Cl)cc1)C1CC(=O)N(c2ccc(OC)cc2)C1=O (stereo not given),-0.0552 (inactive)
15,CC[C@H](C)[C@@H](C(=O)N1CCNCC1)n1cc([C@@H](N)Cc2ccc(O)cc2)nn1,0.0182 (inactive)
16,Cc1nn(C(=O)c2ccoc2C)c(N)c1-c1ccccc1,-1.25 (inactive)
17,COC(=O)C1C(=O)NCC1c1ccc(OC)cc1 (stereo not given),0.134 (inactive)
18,CCOC(=O)c1ccc(NC(=O)c2c(N)n(C)c(=O)[nH]c2=O)cc1,-2 (inactive)
19,CCOc1cc(/C=C2/N=C(c3ccc(C(C)(C)C)cc3)OC2=O)cc(Cl)c1OS(C)(=O)=O,-1.04 (inactive)
20,COC(=O)CCCC1=CC2=CC(=O)C(C)(OC(=O)c3cccs3)C(=O)C2=CN1CC(C)C (stereo not given),0.582 (inactive)
21,COc1ccc2cc1Oc1ccc(cc1)C[C@H]1c3cc(c(OC)cc3CCN1C)Oc1c(O)c(OC)cc3c1[C@H](C2)N(C)CC3,1.81 (inactive)
22,CC(C)(C)C(=O)Nc1ccc(C(=O)N/N=C/c2ccccc2OC(=O)c2ccc(Cl)cc2Cl)cc1,-2.74 (inactive)

row,SMILES,B-score
1,Cc1cccc(C)c1NC(=O)CSc1nnc(-c2ccccc2)n1Cc1ccc2c(c1)OCO2,-6.18 (active)
2,Cc1ccc(Cn2c(NC(=O)c3ccco3)nc3ccccc32)cc1,1.58 (inactive)
3,C/C=C\C=C\C(=O)N1CC2(CC(c3cccc(NC(=O)/C(C)=C\C)c3)=NO2)C[C@H]1C(N)=O (stereo not given in full),0.133 (inactive)
4,CCCCN=C1N/C(=C\c2ccco2)C(=O)N1c1ccccc1,0.203 (inactive)
5,Brc1ccc(C2=CC(c3ccco3)n3ncnc3N2)cc1 (stereo not given),-4.77 (active)
6,Cc1cc([N+](=O)[O-])ccc1NCc1cccc([N+](=O)[O-])c1,0.0686 (inactive)
7,COc1ccccc1NC(=O)CSc1nnc(Cn2nnc(-c3ccccc3)n2)n1-c1ccccc1,-7.2 (active)
8,Cc1ccc(-c2cc(=O)c3ccc(F)cc3[nH]2)cc1,-1.19 (inactive)
9,Cc1cn(C)c(=O)n(C)c1=O,0.776 (inactive)
10,COc1cc(/C=C/CO)cc(OC)c1O[C@@H]1O[C@H](CO)[C@@H](O)[C@H](O)[C@H]1O,0.144 (inactive)
11,Cc1n[nH]c(=S)n1/N=C/c1ccc(Br)o1,0.825 (inactive)
12,Cc1cccc(NC(=O)C2CC(=O)OC23CCCC3)c1 (stereo not given),2.01 (inactive)
13,Cc1onc(-c2ccccc2Cl)c1C(=O)NCCn1ccc2ccccc21,-3.91 (active)
14,COC(=O)c1cc(OC)ccc1-c1ccc(OC)cc1,0.191 (inactive)
15,COc1ccc(C(=O)Nc2ncc3c(n2)-c2ccccc2CC3)cc1,0.00103 (inactive)
16,COC(C[C@@H]1O[C@@H]1C(=O)[C@@H](C)OCc1ccccc1)OC,0.0102 (inactive)
17,CC(=O)c1sc(NC(=O)c2cccc3ccccc23)nc1C,-0.12 (inactive)
18,CCOC(=O)c1ccc(NC(=O)c2nc[nH]c2C(=O)N[C@@H](CCCCNC(=O)OC(C)(C)C)C(=O)OC(C)(C)C)cc1,-0.307 (inactive)
19,CCO[C@@H]1OC(C(=O)NCc2nc3ccccc3[nH]2)=C[C@H](C2CCCCC2)[C@H]1CCCO,-0.192 (inactive)
20,CC(Oc1ccc2ccccc2c1)C(=O)NNC(=S)NC(=O)c1ccco1 (stereo not given),-7.25 (active)
21,COc1ccc(-c2nc3ccccc3n2CCC(C)C)cc1OC,-6.94 (active)
22,CC(C)c1ccc(C(=O)NCCCc2ccccc2)cc1,-4.2 (active)

row,SMILES,B-score
1,CCCCc1nnc(NC(=O)CSc2nc(C)cc(=O)[nH]2)s1,-0.0258 (inactive)
2,Cc1cccc(N(C(=O)Cc2cccs2)C(C(=O)NC2CCCC2)c2ccsc2)c1 (stereo not given),-1.16 (inactive)
3,Cc1cc2nnc(SCC(=O)N3CCN(c4ccccc4)CC3)n2c(N)n1,0.355 (inactive)
4,Cc1ccc(C)c(N2CCN(C(=O)CCCCn3c(=O)[nH]c4ccccc4c3=O)CC2)c1,-8.03 (active)
5,COc1ccc(C(=O)NC(=S)NNC(=O)CCc2ccccc2)cc1,-4.4 (active)
6,Cc1ccc(-c2csc(NC(=O)c3cccs3)n2)cc1,-1.5 (inactive)
7,COC(=O)c1cc(Cl)c(NC(=O)c2ccco2)cc1OC,-0.41 (inactive)
8,COCCNC(=O)Cn1cc(C(=O)c2cccs2)c2ccccc21,0.167 (inactive)
9,CCCCOc1ccc(C(=O)NCc2ccco2)cc1,-0.276 (inactive)
10,CCO[C@H]1OC(C(=O)NCc2ccccc2)=C[C@@H](c2coc3ccccc3c2=O)[C@@H]1CCCO,0.119 (inactive)
11,Cc1ccccc1C(=O)N1CCC(C(=O)Nc2ccc(S(=O)(=O)N(C)C(C)C)cc2)CC1,0.159 (inactive)
12,CCn1c(=O)cc(OCC(=O)NCCCN2CCN(c3cccc(Cl)c3)CC2)c2ccccc21,0.375 (inactive)
13,Cc1ccc(N2C(=O)C(Cc3ccccc3)NC2=S)cc1 (stereo not given),0.262 (inactive)
14,Cc1nn2c(c1-c1ccccc1)N=C(c1ccco1)CC2c1ccccc1 (stereo not given),-4.41 (active)
15,CN1CCN(C(=O)C2=C[C@H](c3ccc4c(c3)OCO4)C[C@H](OCc3ccc(CO)cc3)O2)CC1,0.346 (inactive)
16,CC(C)C(c1nnnn1C1CCCC1)N1CCN(c2ccccc2F)CC1 (stereo not given),-2.85 (inactive)
17,COC(=O)c1sccc1N/N=C(\C)c1ccc(F)c(Cl)c1,-0.109 (inactive)
18,COc1ccc(-c2nc(CS(=O)CC(=O)N3CCc4ccccc4C3)c(C)o2)cc1 (stereo not given),0.115 (inactive)
19,CN(C(=O)CC(NC(=O)c1ccccc1)(c1ccccc1)c1ccccc1)c1ccccc1,-8.96 (active)
